Results filed as inconclusive are left out. Values without a mark were called inactive. The source made the active and inactive calls. The call rests on the fitted dose curve; in most records, active means well fitted inhibition curve with a large enough effect; inconclusive means small, poorly fitted or top-dose-only effect; inactive means flat fitted curve, though single readings scatter.
Assay: P-glycoprotein substrates identified in KB-8-5-11 adenocarcinoma cell line, qHTS therapeutic library screen (AID 1346987); further: nearly all actives have a fitted effect of over 65% in size
Settings: KB-8-5-11 (P-gp overexpressing) viability, CellTiter-Glo, 72 h; series mostly up to 44.5 µM; activity change, negative = cytotoxicity: at the top concentration
Outline: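 KB-8-5-11: colchicine-selected sub-line of KB-3-1 over-expressing P-gp; assay medium lacked colchicine. 72 h drug exposure at 37 degree C, CellTiter-Glo.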
In the case of C=CC(C)(CC/C=C(\C)C(=O)OC[C@H]1O[C@@H](OC(C)(C=C)CC/C=C(\C)C(=O)O[C@H]2[C@H](O)[C@@H](O)[C@H](OC(C)(C=C)CC/C=C(\C)C(=O)O)O[C@@H]2CO)[C@H](O)[C@@H](O)[C@@H]1O)O[C@@H]1O[C@H](CO)[C@@H](O)[C@H](O)[C@H]1O (some centres not stated), the outcome is reported as “inactive [at 9.29 µM]”. With CC(C)CC(=O)NCCn1cc(C(=O)O)c(=O)cc1C(O)c1ccccc1 (configuration not stated) the “activity change, negative = cytotoxicity” value was 9.02%. In the case of C/C=C1\[C@H](O[C@@H]2O[C@H](CO)[C@@H](O)[C@H](O)[C@H]2O)OC=C(C(=O)O)[C@H]1CC(=O)OCCc1ccc(O)cc1, the “outcome” value is reported as “inactive [at 17.3 µM]”. In the case of CC1=C(CC/C(C)=C/C(=O)O)[C@@]2(C)CCCC(C)(C)C2CC1=O (some centres not stated), the “outcome” value is reported as “inactive”. In the case of Cc1ccccc1-n1nc(-c2c(-c3ccc(F)cc3)nn3c2NC[C@@H](CO)C3)ccc1=O, the “activity change, negative = cytotoxicity” value is reported as -5.93%. For C/C=C(/C)C(=O)O[C@H]1C[C@]2(C)O[C@@H]2[C@@H](OC(C)=O)[C@@]2(C)CC[C@@](O)(C(C)C)[C@H]12, the “activity change, negative = cytotoxicity” value was -4.21%. For CNc1nc(Nc2cn(C(C)(C)C#N)nc2C)ncc1C(F)(F)F, the “activity change, negative = cytotoxicity” value was -9.4%. For CC(C)C[C@H](NC(=O)[C@@H]1O[C@H]1C(=O)O)C(=O)NCCCCN=C(N)N, the “activity change, negative = cytotoxicity” value was -7.76%. In the case of O=C1NC(=O)/C(=C/c2cccc(C(F)(F)F)c2)S1, the “activity change, negative = cytotoxicity” value is reported as -15.3%. For C=CC(C)(CCC=C(C)C)O[C@@H]1O[C@H](CO)[C@@H](O)[C@H](O)[C@H]1O (some centres not stated), the “outcome” value was “inactive”. In the case of CC1=C[C@H](O)[C@H]2C(C)(C)CCC[C@]2(C)[C@@]1(O)CO, the “activity change, negative = cytotoxicity” value is reported as 0.253%. For CC[C@@H]1C(=O)O[C@]23C=C[C@@H]4C(C(=O)OC)=CO[C@H](O[C@@H]12)[C@@H]43, the “activity change, negative = cytotoxicity” value was -10.6%.

Source: PubChem BioAssay (NCATS)
On the % scale 0 is the no-effect control and ±100 the full control effect.
